Data from publication PMC8222333, “AsCas12a ultra nuclease facilitates the rapid generation of therapeutic cell medicines”.
Where a chain is given by its changes, count along the chain named.

Assays:
Assay in all cases: Spec-seq (native PAGE EMSA with sequencing of bound and unbound); 25 mM Tris-HCl pH 7.4, 150 mM KCl, 5 mM MgCl2, 10% glycerol, 1 mM DTT, 40 ng/uL salmon sperm DNA; 400 nM Cas12a, 480 nM crRNA, 50 nM library, 37 C 1 h; native PAGE at room temperature; high values mean tight binding
Conditions in all cases: protein: recombinant
[1] = target: dAsCas12a Ultra (Acidaminococcus sp., UniProt U2UMQ6 1-1307, M537R;F870L;D908A;E993A;D1235A)
[2] = target: dAsCas12a S542R (Acidaminococcus sp., UniProt U2UMQ6 1-1307, S542R;D908A;E993A;D1235A);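 further: relative affinity from the bound to unbound sequence frequency ratio in Spec-seq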
[3] = target: d-enCas12a (Acidaminococcus sp., UniProt U2UMQ6 1-1307, E174R;S542R;K548R;D908A;E993A;D1235A)
[4] = target: d-enCas12a-Ultra (Acidaminococcus sp., UniProt U2UMQ6 1-1307, E174R;S542R;K548R;M537R;F870L;D908A;E993A;D1235A);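 further: relative affinity from the bound to unbound sequence frequency ratio in Spec-seq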
[5] = target: dAsCas12a E174R (Acidaminococcus sp., UniProt U2UMQ6 1-1307, E174R;D908A;E993A;D1235A);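 further: relative affinity from the bound to unbound sequence frequency ratio in Spec-seq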
[6] = target: dAsCas12a K548R (Acidaminococcus sp., UniProt U2UMQ6 1-1307, K548R;D908A;E993A;D1235A)

B1: AGGT (dsDNA)
DNA 1: GCTATCTAGTGCTCAGTACGCACTGAGGTAGGAAACTTCTGGCAGGACCAGGTCATGAGATCGGAAGAGCACACGTCTGAACTCCAGTCA
DNA 2: TGACTGGAGTTCAGACGTGTGCTCTTCCGATCTCATGACCTGGTCCTGCCAGAAGTTTCCTACCTCAGTGCGTACTGAGCACTAGATAGC
RNA: AAUUUCUACUCUUGUAGAUAGGAAACUUCUGGCAGGACC
binding signal [1]: -8.68 lnKA
binding signal [2]: -8.5 lnKA
binding signal [3]: -5.71 lnKA
binding signal [4]: -3.43 lnKA

B2: AGTC (dsDNA)
DNA 1: B1 DNA 1 with G28T, T29C
DNA 2: B1 DNA 2 with A62G, C63A
RNA: B1 RNA
binding signal [1]: -8.75 lnKA
binding signal [5]: -8.31 lnKA
binding signal [2]: -8.14 lnKA
binding signal [6]: -7.9 lnKA
binding signal [3]: -2.3 lnKA
binding signal [4]: -0.544 lnKA

B3: CCTC (dsDNA)
DNA 1: B1 DNA 1 with A26C, G27C, G28T, T29C
DNA 2: B1 DNA 2 with A62G, C63A, C64G, T65G
RNA: B1 RNA
binding signal [1]: -6.9 lnKA
binding signal [5]: -6.59 lnKA
binding signal [2]: -7.68 lnKA
binding signal [3]: -5.18 lnKA
binding signal [4]: -2.06 lnKA

B4: AGTA (dsDNA)
DNA 1: B1 DNA 1 with G28T, T29A
DNA 2: B1 DNA 2 with A62T, C63A
RNA: B1 RNA
binding signal [1]: -8.43 lnKA
binding signal [5]: -8.14 lnKA
binding signal [2]: -7.93 lnKA
binding signal [6]: -8.98 lnKA
binding signal [3]: -2.11 lnKA
binding signal [4]: -0.526 lnKA

B5: AGTT (dsDNA)
DNA 1: B1 DNA 1 with G28T
DNA 2: B1 DNA 2 with C63A
RNA: B1 RNA
binding signal [1]: -8.9 lnKA
binding signal [5]: -8.38 lnKA
binding signal [2]: -8.18 lnKA
binding signal [3]: -4.88 lnKA
binding signal [4]: -1.91 lnKA

B6: CCTA (dsDNA)
DNA 1: B1 DNA 1 with A26C, G27C, G28T, T29A
DNA 2: B1 DNA 2 with A62T, C63A, C64G, T65G
RNA: B1 RNA
binding signal [1]: -7.06 lnKA
binding signal [5]: -5.98 lnKA
binding signal [2]: -7.77 lnKA
binding signal [3]: -5.38 lnKA
binding signal [4]: -2.2 lnKA

B7: AGTG (dsDNA)
DNA 1: B1 DNA 1 with G28T, T29G
DNA 2: B1 DNA 2 with A62C, C63A
RNA: B1 RNA
binding signal [1]: -8.77 lnKA
binding signal [5]: -8.75 lnKA
binding signal [2]: -8.41 lnKA
binding signal [3]: -3.79 lnKA
binding signal [4]: -1.18 lnKA

B8: ATAA (dsDNA)
DNA 1: B1 DNA 1 with G27T, G28A, T29A
DNA 2: B1 DNA 2 with A62T, C63T, C64A
RNA: B1 RNA
binding signal [1]: -8.76 lnKA
binding signal [5]: -8.75 lnKA
binding signal [2]: -8.17 lnKA
binding signal [3]: -5.28 lnKA
binding signal [4]: -3.12 lnKA

B9: CCTT (dsDNA)
DNA 1: B1 DNA 1 with A26C, G27C, G28T
DNA 2: B1 DNA 2 with C63A, C64G, T65G
RNA: B1 RNA
binding signal [1]: -8.97 lnKA
binding signal [5]: -8.31 lnKA
binding signal [2]: -8.32 lnKA
binding signal [3]: -5.69 lnKA
binding signal [4]: -3.27 lnKA

B10: ATGA (dsDNA)
DNA 1: B1 DNA 1 with G27T, T29A
DNA 2: B1 DNA 2 with A62T, C64A
RNA: B1 RNA
binding signal [1]: -8.29 lnKA
binding signal [5]: -8.88 lnKA
binding signal [2]: -7.95 lnKA
binding signal [3]: -5.35 lnKA
binding signal [4]: -3.17 lnKA

B11: ATGT (dsDNA)
DNA 1: B1 DNA 1 with G27T
DNA 2: B1 DNA 2 with C64A
RNA: B1 RNA
binding signal [1]: -8.98 lnKA
binding signal [2]: -8.67 lnKA
binding signal [3]: -5.72 lnKA
binding signal [4]: -3.21 lnKA

B12: CCGG (dsDNA)
DNA 1: B1 DNA 1 with A26C, G27C, T29G
DNA 2: B1 DNA 2 with A62C, C64G, T65G
RNA: B1 RNA
binding signal [1]: -8.87 lnKA
binding signal [2]: -8.41 lnKA
binding signal [3]: -6.11 lnKA
binding signal [4]: -3.44 lnKA

B13: CCCC (dsDNA)
DNA 1: B1 DNA 1 with A26C, G27C, G28C, T29C
DNA 2: B1 DNA 2 with A62G, C63G, C64G, T65G
RNA: B1 RNA
binding signal [1]: -8.74 lnKA
binding signal [5]: -8.52 lnKA
binding signal [2]: -4.35 lnKA
binding signal [3]: -1.8 lnKA
binding signal [4]: -0.387 lnKA

B14: CGGG (dsDNA)
DNA 1: B1 DNA 1 with A26C, T29G
DNA 2: B1 DNA 2 with A62C, T65G
RNA: B1 RNA
binding signal [1]: -8.98 lnKA
binding signal [3]: -6.24 lnKA
binding signal [4]: -3.42 lnKA

B15: CCTG (dsDNA)
DNA 1: B1 DNA 1 with A26C, G27C, G28T, T29G
DNA 2: B1 DNA 2 with A62C, C63A, C64G, T65G
RNA: B1 RNA
binding signal [1]: -7.53 lnKA
binding signal [5]: -7.6 lnKA
binding signal [2]: -8.1 lnKA
binding signal [3]: -5.7 lnKA
binding signal [4]: -3.13 lnKA
